# A number with no mark means an inactive call.
# Test system: Madurella mycetomatis MM55
# Experiment: percent growth relative to solvent control; higher = less inhibition, active = 20 or less
# Details: 100 µM; 7 days
row,Structure (SMILES),percent growth
1,CO[C@H]1/C=C/O[C@@]2(C)Oc3c(C)c(O)c4c(O)c(/c(=C/NN5CCN(C)CC5)c(O)c4c3C2=O)=N\C(=O)/C(C)=C\C=C/[C@H](C)[C@H](O)[C@@H](C)[C@@H](O)[C@@H](C)[C@H](OC(C)=O)[C@@H]1C,92.6%
2,CCN(CC)CCCN1CCN(C(=O)c2cccc(-c3noc(C(F)(F)F)n3)c2)CC1,118%
3,Cc1ccc2cc(C3NC(=O)c4ccccc4N3)c(Cl)nc2c1 (configuration not stated),139%
4,COc1cc(OC)cc(C(=O)NCC2Cc3cc(Cl)cc(-c4ccncc4)c3O2)c1 (configuration not stated),55.9%
5,CC(C)C(NC(=O)Cc1cccc2ccccc12)C(=O)Nc1cccc(C#N)c1 (configuration not stated),121%
6,CC1=Nc2ccc(Cl)cc2C(c2ccccc2)N1CCNC(=O)CN(C)C (configuration not stated),106%
7,O=C(C1CCN(c2nnnn2-c2ccccc2)CC1)N1CCc2ccccc2C1,56.4%
8,COCC(C)NC(=O)CSc1ncnc2sc(-c3ccccc3)cc12 (configuration not stated),64.9%
9,Cc1ccccc1C(=O)N1N=C(Nc2ccccc2)SC1(C)C,93.7%
10,Nc1ncnc2c1c(-c1cnc3ccccc3c1)nn2CC1CCNCC1,93.3%
11,COc1ccc(Oc2ccc([C@@H](C)N(C)c3ncc4c(N)nc(N)nc4n3)cc2)cc1,0.491% (active)
12,Nc1ncnc2c1c(Cc1cccc3ccccc13)nn2CC1CCNCC1,132%
13,CC(=O)Oc1ccccc1C(=O)Nc1ncc([N+](=O)[O-])s1,104%
14,Cc1nn2c(O)c3c(nc2c1-c1ccc(F)cc1)CCCC3,113%
15,COc1ccc(S(=O)(=O)Nc2ccc(CN3CCN(C(=O)c4cccc(C#N)c4)CC3)cc2)cc1,113%
16,Cc1cc(C)n2nc(C(=O)Nc3cc(C(F)(F)F)ccc3N3CCOCC3)nc2n1,162%
17,O=C(OCc1ccccc1)N1CCC(c2cc(-c3ccncc3)c(-c3ccc(F)cc3)[nH]2)CC1,117%
18,COc1ccc(-c2nn(C(C)C)c3ncnc(N)c23)cc1OC,22.9%
19,CNc1cc(C)nc(C2CN(C(=O)c3n[nH]c4ccccc34)CCO2)c1 (configuration not stated),103%
20,Cc1cnc(CCNC(=O)c2cc(-c3ccc(Cl)cc3)cs2)[nH]1,94.3%
21,Cc1cc(C(=O)Nc2cnn(Cc3ccc(Cl)cc3Cl)c2)no1,121%
22,CN1CCN(S(=O)(=O)c2ccc(-c3ccc4c(Nc5ncc(Cl)cn5)ccnc4c3)cc2)CC1,98.9%

# Source: the supplement of paper PMC5940239
